Laboratory results reported in the supplement of paper PMC9433436.
± gives the standard deviation of the averaged measurements. Whole data set: some 4,100 sequences, median “relative kcat/Km (krel) vs genomic leader AAAGAU” near 1.7, cut for the highest 2% near 6.5. The full list was thinned out, with the highest values kept by preference.

Biological target: T1, E. coli RNase P holoenzyme (M1 P RNA + rnpA protein) (UniProt P0A7Y8)
T1 sequence: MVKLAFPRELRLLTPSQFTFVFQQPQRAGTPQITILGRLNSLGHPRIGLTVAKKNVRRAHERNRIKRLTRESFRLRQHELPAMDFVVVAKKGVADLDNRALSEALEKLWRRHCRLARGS
Test: relative kcat/Km (krel) vs genomic leader AAAGAU (relative (reference leader = 1)); higher = faster RNase P cleavage
Experimental: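 HTS-Kin: a pool of ptRNA-Met (21C construct) with all 4096 combinations of 5' leader nucleotides N(-6) to N(-1) was processed in vitro by E. coli RNase P (P RNA + rnpA/C5 protein) under multiple-turnover conditions at 37 C, pH 8, 17.5 mM MgCl2. Residual substrate was Illumina-sequenced at several fractions reacted, and relative kcat/Km (krel) was computed by internal competition kinetics, calibrated to the genomic leader (AAAGAU = 1). The listed hexamer is the varied N(-6)..N(-1) leader (DNA letters), and it sits between a fixed 5' stem-loop flank (GCAUGCACGAAAGUGCGUGCUAUGAA) and the mature tRNA-Met starting GGCUACGUAGCUCAGUUGG. Two technical replicates are averaged.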

[1] = fraction of substrate reacted: ~9-10% (9.79% repeat 1, 9.1% repeat 2)
[2] = fraction of substrate reacted: ~13-16% (15.68% repeat 1, 13.17% repeat 2)
[3] = fraction of substrate reacted: ~26-29% (28.66% repeat 1, 26.4% repeat 2)

| Sequence | relative kcat/Km [1] | relative kcat/Km [2] | relative kcat/Km [3] |
| --- | --- | --- | --- |
| GTCCAG | 2.58 ± 1 | 2.9 ± 0.5 | 5.48 ± 2 |
| GTTTAA | 3.62 ± 0.62 | 4.49 ± 0.5 | 6.31 ± 3 |
| TGACAA | 3.11 ± 2.1 | 3.72 ± 0.47 | 4.23 ± 1.4 |
| ATTACA | 2.55 ± 1.5 | 2.08 ± 0.14 | 2.94 ± 1.2 |
| CATTTG | – | – | 1.49 ± 0.39 |
| AGTCAA | 2.58 ± 0.11 | 4 ± 1.2 | 6.05 ± 2.9 |
| TTCGAT | 1.69 ± 0.22 | 2.71 ± 1.2 | 4.44 ± 2 |
| TCCCGA | 3.95 ± 1.4 | 4.81 ± 0.41 | 7.64 ± 2.3 |
| GACAAC | 3.9 ± 0.94 | 3.84 ± 1.1 | 6.93 ± 3.1 |
| ATAACA | 0.435 ± 0.37 | 0.897 ± 0.17 | 1.43 ± 0.58 |
| TTCGCT | 2.88 ± 1.4 | 3.06 ± 0.21 | 4.56 ± 1.4 |
| AAGATT | 1.89 ± 0.21 | 1.82 ± 0.21 | 2.06 ± 0.8 |
| ATCCTC | 3.86 ± 1.3 | 4.11 ± 1.6 | 4.92 ± 2 |
| TATCAT | 4.22 ± 1.9 | 5.02 ± 0.57 | 7.37 ± 3.5 |
| TATTGG | 0.568 ± 0.24 | – | 1.46 ± 0.98 |
| AAGCAT | 2.34 ± 0.52 | 2.87 ± 1 | 3.28 ± 1.9 |
| GTGCAA | 1.89 ± 1.4 | 1.25 ± 0.53 | 1.32 ± 0.22 |
| CACAAT | 3.85 ± 1.2 | 4.61 ± 0.51 | 6.78 ± 2.9 |
| TTCGAA | 5.32 ± 1.2 | 7.22 ± 2.3 | 10.3 ± 4.3 |
| GCTATG | – | – | 1.51 ± 0.12 |
| GCCTAA | 2.35 ± 0.18 | 3.94 ± 0.16 | 7.08 ± 2.8 |
| GTCGAC | 3.76 ± 0.29 | 5.92 ± 1.9 | 9.01 ± 3.7 |
| ACTAGG | – | – | 0.408 ± 0.15 |
| ATGTCT | 1.82 ± 0.38 | 2.3 ± 0.33 | 2.43 ± 1 |
| GCCTTC | 3 ± 0.21 | 4.03 ± 2.2 | 5.81 ± 3.1 |
| AACTAT | 3.41 ± 0.78 | 4.44 ± 0.83 | 6.43 ± 3.1 |

| Sequence | relative kcat/Km [1] | relative kcat/Km [2] | relative kcat/Km [3] |
| --- | --- | --- | --- |
| TTTATT | 2.77 ± 0.82 | 3.08 ± 0.42 | 4.5 ± 2.1 |
| GGCGCT | 1.32 ± 0.23 | 0.701 ± 0.31 | 1.43 ± 0.38 |
| ATTCCA | 2.17 ± 0.89 | 2.11 ± 0.63 | 1.93 ± 0.82 |
| GACCAC | 2.53 ± 1.4 | 3.51 ± 0.65 | 5.22 ± 1.2 |
| GGCTTT | 2.05 ± 0.44 | 1.76 ± 0.074 | 2.15 ± 0.52 |
| ACCTGC | 3.58 ± 3.5 | 3.61 ± 2.3 | 5.37 ± 2.5 |
| AGCAAT | 2.43 ± 0.54 | 2.33 ± 0.049 | 3.3 ± 1.1 |
| CTCGAA | 4.31 ± 0.54 | 6.4 ± 1.7 | 8.12 ± 3.5 |
| ACCGAG | 2.58 ± 2.5 | 0.833 ± 0.22 | 2.44 ± 0.21 |
| AACGCG | 1.32 ± 0.5 | 0.857 ± 0.52 | 1.47 ± 0.078 |
| TACCAA | 3.31 ± 1.5 | 4.01 ± 0.25 | 6.07 ± 1.9 |
| TTCCCC | 3.49 ± 1.7 | 4.17 ± 0.71 | 5.59 ± 1.9 |
| CACAGG | 0.41 ± 0.093 | – | 1.35 ± 0.051 |
| CTTATT | 2.42 ± 1 | 2.76 ± 0.34 | 3.73 ± 1.6 |
| GGAGAG | – | – | 1.19 ± 0.14 |
| GACTAT | 4.87 ± 2 | 5.68 ± 1.6 | 8.33 ± 3.5 |
| GTCAAG | 1.75 ± 0.96 | 2.63 ± 0.65 | 5.35 ± 2.1 |
| AGCTAT | 4.03 ± 1.8 | 3.39 ± 1.1 | 5.23 ± 1.9 |
| CTCATC | 3.63 ± 1 | 4.57 ± 0.43 | 6.8 ± 2.4 |
| ACTTTG | – | – | 1.31 ± 0.45 |
| GTCTGC | 3.58 ± 1.3 | 4.94 ± 1.2 | 7.11 ± 3.3 |
| TGCAAT | 0.917 ± 0.7 | 1.18 ± 0.72 | 1.9 ± 0.94 |
| CAGAGT | – | – | 0.537 ± 0.3 |
| ACTGGC | – | – | 1.69 ± 1.6 |
| TTTCAC | 3.76 ± 1.6 | 4.95 ± 0.89 | 6.83 ± 2.6 |
| GATCAC | 2.93 ± 0.77 | 4.27 ± 1.3 | 5.26 ± 2.1 |

| Sequence | relative kcat/Km [1] | relative kcat/Km [2] | relative kcat/Km [3] |
| --- | --- | --- | --- |
| TTGAGC | 1.16 ± 0.28 | 1.24 ± 0.71 | 1.47 ± 0.22 |
| TCCGAG | 2.34 ± 0.033 | 2.52 ± 1.4 | 5.01 ± 2.2 |
| CTTAAG | 1.2 ± 0.59 | 1.63 ± 0.79 | 2.28 ± 0.23 |
| TCGCAA | 2.14 ± 1.8 | 2.55 ± 0.15 | 3.22 ± 0.85 |
| CCCCCT | 2.27 ± 1.8 | 1.25 ± 0.29 | 1.95 ± 0.15 |
| GCCTAT | 2.77 ± 0.47 | 3.91 ± 0.98 | 6.22 ± 2.8 |
| ATCCAC | 4.03 ± 1.7 | 4.47 ± 0.19 | 6.76 ± 2.2 |
| TGACTT | 1.97 ± 0.23 | 2.77 ± 0.65 | 3.33 ± 1.3 |
| CCGCGC | 2.23 ± 0.85 | 1.53 ± 0.98 | 1.76 ± 0.15 |
| ATCAAC | 3.56 ± 1.5 | 4.05 ± 0.78 | 5.86 ± 1.6 |
| TTTAAA | 3.37 ± 1.6 | 3.88 ± 0.2 | 5.35 ± 2.1 |
| TGCTCT | 0.944 ± 0.33 | 1.02 ± 0.37 | 1.5 ± 0.59 |
| GCCCAT | 3.07 ± 2.2 | 3.36 ± 0.14 | 5.4 ± 1.5 |
| CACGGA | – | – | 0.766 ± 0.63 |
| GGGCAT | 1.03 ± 0.31 | 1.51 ± 0.12 | 2.18 ± 0.97 |
| TACCGC | 3.15 ± 1.3 | 4.16 ± 0.76 | 6.03 ± 2.5 |
| TCACAT | 3.6 ± 1.2 | 4.18 ± 0.55 | 6.08 ± 2.7 |
| TACGAC | 3.699 ± 0.0078 | 5.54 ± 1.6 | 7.61 ± 3.2 |
| CACCGC | 2.34 ± 0.56 | 3.87 ± 1.6 | 5.89 ± 2.7 |
| CAAACG | – | 0.172 ± 0.13 | 0.797 ± 0.69 |
| GCAATG | – | – | 1.35 ± 0.34 |
| CTATAT | 4.48 ± 1.6 | 5.55 ± 0.85 | 7.37 ± 2.9 |
| GTCGCA | 4.66 ± 1.2 | 5.5 ± 1.6 | 7.77 ± 3.1 |
| ATGACA | 1.94 ± 1.6 | 1.85 ± 0.61 | 2.06 ± 0.28 |
| TTGCGA | 1.1 ± 0.36 | 1.53 ± 0.44 | 1.91 ± 0.14 |
| GTCGCC | 4.34 ± 1.4 | 5.5 ± 0.42 | 7.93 ± 3.1 |

| Sequence | relative kcat/Km [1] | relative kcat/Km [2] | relative kcat/Km [3] |
| --- | --- | --- | --- |
| TTCAAA | 4.87 ± 2.9 | 6.52 ± 1.5 | 9.38 ± 3.5 |
| GCGAGA | 1.04 ± 0.47 | – | 1.63 ± 0.017 |
| GGCTTC | 0.513 ± 0.13 | 1.31 ± 0.14 | 1.7 ± 0.44 |
| GGCGGC | – | – | 0.914 ± 0.47 |
| GACCGA | 3.3 ± 0.89 | 4.27 ± 2.1 | 6.73 ± 2.8 |
| TGACAC | 3.63 ± 1.5 | 4.21 ± 0.43 | 5.94 ± 2.2 |
| TCCATT | 4.11 ± 1.2 | 4.85 ± 1.2 | 7.33 ± 3.2 |
| CCTAGA | 3.14 ± 2.6 | 2.71 ± 0.26 | 3.57 ± 0.52 |
| CCCTTC | 3.11 ± 1.4 | 3.36 ± 0.74 | 4.51 ± 1.3 |
| GTTCAT | 3.32 ± 0.77 | 4.43 ± 0.92 | 6.51 ± 3 |
| TTAAGA | 1.95 ± 0.61 | 2.89 ± 0.47 | 3.88 ± 1.5 |
| CTTTAC | 4.38 ± 1.7 | 4.59 ± 1.3 | 6.2 ± 1.9 |
| CAAGCT | 1.48 ± 1.3 | 0.905 ± 0.4 | 1.37 ± 0.37 |
| TAAGGT | – | – | 3.06 ± 1.8 |
| GTTATG | – | 1.56 ± 0.24 | 3.32 ± 0.7 |
| GTCTGT | – | – | 2.58 ± 2 |
| TCCTAC | 4.6 ± 1.6 | 5.74 ± 0.95 | 9.69 ± 4.1 |
| TACTTG | – | 0.792 ± 0.45 | 2.68 ± 1.1 |
| ACATTT | 2.32 ± 1.2 | 2.97 ± 0.19 | 4.45 ± 1.8 |
| TTATAA | 3.65 ± 1.4 | 4.53 ± 0.46 | 6.51 ± 2.4 |
| TTAGGG | 0.357 ± 0.048 | 1.11 ± 0.86 | 2.15 ± 2.1 |
| TTCTGA | 4.7 ± 2.6 | 5.18 ± 0.91 | 7.63 ± 2.7 |
| TGGACC | 0.825 ± 0.51 | 0.618 ± 0.3 | 0.551 ± 0.0088 |
| GCGGAG | – | – | 0.583 ± 0.36 |
